Measurements taken from PubChem BioAssay AID1159580 (chemical genetic matrix, 2015).
Screen size: about 5,500 compounds; about 2,000 (36%) were called active. Not shown: some 18% with an inconclusive outcome. No stated cut-off is given here; in the data, active means normalized growth mostly below about 0.91 (no sharp cut-off); inconclusive means no clear call, values can overlap the other calls; inactive means mostly above about 0.92. Some of the results follow.

Assay: chemical genetic growth profiling, strain panel (AID 1159580);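 further: tested at 20 µM; growth read once vehicle control cultures reached saturation at 30 °C; 1 = growth at the plate median or of vehicle wells; lower values mean less growth of the strain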
Conditions: S. cerevisiae deletion strains, growth OD

Measured: normalized growth

FC(F)(F)c1ccccc1-n1ccnc1
inactive: locus YAL021C, strain ccr4, active compounds read low 0.971 | locus YAL026C, strain drs2, active compounds read low 1.02 | locus YAL030W, strain snc1, active compounds read low 1.01 | locus YAL040C, strain CLN3, active compounds read low 1.01 | locus YBL061C, strain skt5, active compounds read low 1.01 | locus YBR009C, strain hhf1, active compounds read low 1.08 | locus YBR023C, strain chs3, active compounds read low 1 | locus YBR171W, strain sec66, active compounds read low 0.966 | locus YBR231C, strain swc5, active compounds read low 1 | locus YBR279W, strain paf1, active compounds read low 1 | locus YCL011C, strain gbp2, active compounds read low 0.998 | locus YCL016C, strain dcc1, active compounds read low 1.01 | locus YCL061C, strain MRC1 (second series), active compounds read low 1 | locus YCL061C, strain MRC1, active compounds read low 1 | locus YCL069W, strain vba3, active compounds read low 0.999 | locus YCR088W, strain abp1, active compounds read low 0.986 | locus YDL005C, strain med2, active compounds read low 0.992 | locus YDL040C, strain nat1, active compounds read low 1 | locus YDR001C, strain nth1, active compounds read low 0.988 | locus YDR069C, strain doa4, active compounds read low 0.999 | locus YDR137W, strain rgp1, active compounds read low 0.949 | locus YDR159W, strain sac3, active compounds read low 1.04 | locus YDR195W, strain ref2 1.03 | locus YDR297W, strain sur2, active compounds read low 0.995 | locus YDR334W, strain swr1, active compounds read low 0.963 | locus YDR335W, strain msn5, active compounds read low 0.988 | locus YDR363W, strain ESC2, active compounds read low 1.02 | locus YDR392W, strain spt3, active compounds read low 0.993 | locus YEL003W, strain gim4, active compounds read low 0.987 | locus YEL037C, strain rad23, active compounds read low 1 | locus YEL061C, strain CIN8 (second series), active compounds read low 0.995 | locus YER002W, strain NOP16, active compounds read low 0.991 | locus YER015W, strain faa2, active compounds read low 1 | locus YER016W, strain bim1, active compounds read low 1.01 | locus YER111C, strain swi4, active compounds read low 0.999 | locus YER155C, strain BEM2 (second series), active compounds read low 1.04 | locus YFR010W, strain ubp6, active compounds read low 1 | locus YGL167C, strain pmr1, active compounds read low 1.01 | locus YGL173C, strain kem1, active compounds read low 1.01 | locus YGL227W, strain vid30, active compounds read low 1.02 | locus YGL240W, strain doc1, active compounds read low 1.06 | locus YGL253W, strain hxk2, active compounds read low 1 | locus YHR013C, strain ard1, active compounds read low 0.998 | locus YHR027C, strain rpn1, active compounds read low 0.99 | locus YHR030C, strain SLT2, active compounds read low 0.993 | locus YHR079C, strain IRE1, active compounds read low 1.01 | locus YHR142W, strain chs7, active compounds read low 0.935 | locus YJL092W, strain hpr5, active compounds read low 0.975 | locus YJL095W, strain BCK1 (second series), active compounds read low 0.994 | locus YJL095W, strain BCK1, active compounds read low 1 | locus YJL115W, strain asf1, active compounds read low 0.983 | locus YJL129C, strain trk1, active compounds read low 0.974 | locus YJL154C, strain vps35, active compounds read low 1 | locus YJL164C, strain tpk1, active compounds read low 0.978 | locus YJL166W, strain qcr8, active compounds read low 1.01 | locus YJL187C, strain SWE1, active compounds read low 1 | locus YJR066W, strain TOR1, active compounds read low 0.936 | locus YKL160W, strain elf1, active compounds read low 0.971 | locus YKR026C, strain gcn3, active compounds read low 0.993 | locus YKR091W, strain srl3, active compounds read low 1 | locus YLL001W, strain dnm1, active compounds read low 1 | locus YLL026W, active compounds read low 1 | locus YLL041C, strain sdh2, active compounds read low 0.994 | locus YLR027C, strain aat2, active compounds read low 0.99 | locus YLR113W, strain HOG1, active compounds read low 1.05 | locus YLR221C, strain rsa3, active compounds read low 0.985 | locus YLR258W, strain gsy2, active compounds read low 1.03 | locus YLR262C, strain YPT6 (second series), active compounds read low 0.923 | locus YLR320W, strain mms22, active compounds read low 1 | locus YLR342W, strain FKS1, active compounds read low 1 | locus YLR357W, strain rsc2, active compounds read low 1.02 | locus YLR370C, strain arc18, active compounds read low 1 | locus YLR384C, strain iki3, active compounds read low 0.995 | locus YML120C, strain ndi1, active compounds read low 0.979 | locus YMR058W, strain fet3, active compounds read low 0.98 | locus YMR125W, strain sto1, active compounds read low 1.02 | locus YMR129W, active compounds read low 0.992 | locus YMR205C, strain PFK2, active compounds read low 1.09 | locus YMR231W, strain pep5, active compounds read low 1.02 | locus YMR307W, strain GAS1, active compounds read low 1.02 | locus YNL071W, strain lat1, active compounds read low 0.992 | locus YNL175C, strain NOP13, active compounds read low 0.976 | locus YNL183C, strain NPR1, active compounds read low 0.925 | locus YNL197C, strain WHI3, active compounds read low 0.977 | locus YNL209W, strain ssb2, active compounds read low 1 | locus YNL224C, strain SQS1, active compounds read low 0.995 | locus YNL248C, strain rpa49, active compounds read low 0.936 | locus YNL322C, strain KRE1 (second series), active compounds read low 1.01 | locus YNL322C, strain KRE1, active compounds read low 0.996 | locus YNR049C, strain mso1, active compounds read low 0.995 | locus YOR001W, strain rrp6, active compounds read low 0.949 | locus YOR070C, strain gyp1, active compounds read low 1 | locus YOR080W, strain dia2, active compounds read low 1 | locus YOR083W, strain WHI5 (second series), active compounds read low 0.948 | locus YOR083W, strain WHI5, active compounds read low 0.944 | locus YOR106W, strain vam3, active compounds read low 0.951 | locus YOR231W, strain MKK1, active compounds read low 0.981 | locus YOR265W, strain rbl2, active compounds read low 0.991 | locus YOR270C, strain vph1, active compounds read low 0.946 | locus YOR290C, strain snf2, active compounds read low 0.939 | locus YPL051W, strain arl3, active compounds read low 0.98 | locus YPL078C, strain atp4, active compounds read low 0.931 | locus YPL106C, strain sse1, active compounds read low 1.02 | locus YPL240C, strain hsp82, active compounds read low 0.975 | locus YPL241C, strain CIN2, active compounds read low 0.998 | locus YPL256C, strain CLN2, active compounds read low 1.03
